Laboratory results taken from PubChem BioAssay (EPA / NIEHS).
Inconclusive results are not listed. The source made the active and inactive calls. The calls were made as follows: active = hit-call score of the fitted dose curve at least 0.9, where 1 is the maximum; inconclusive = response in the unintended direction; inactive = score below 0.9.

Assay: CCTE_Simmons_MITO_viability: CellTiter-Glo Viability Assessment for CCTE's HepG2 Seahorse XF Respirometric Screening Assay [post-hoc], Simmons Lab (AID 2284007);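 as to AC50: cells exposed to chemical for 90 min before the ATP read; actives lower ATP signal relative to DMSO baseline meaning reduced viability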
Procedure: CCTE_Simmons_MITO is cell-based, respirometric assay using HepG2 cells and a Seahorse XF Analyzer to measure oxygen consumption rates over four temporal phases spanning a total of 72 minutes: pre-injection (pre-treatment), basal (following test compound injection), maximal (following FCCP uncoupler injection), and inhibited (following rotenone/antimycin A injection)CCTE_Simmons_MITO_viability is one of 4 assay components measured from the CCTE_Simmons_MITO assay. It is designed to make measurements of ATP content, a form of viability reporter, as detected with bioluminescence signals by Luciferase-coupled ATP quantitation technology. Data from the assay component CCTE_Simmons_MITO_viability was analyzed at the endpoint, CCTE_Simmons_MITO_viability, in the positive analysis fitting direction relative to DMSO as the negative control and baseline of activity. Using a type of viability reporter, measures of ATP content for loss-of-signal activity can be used to understand the viability. To generalize the intended target to other relatable targets, this assay endpoint is annotated to the cell cycle intended target family, where the subfamily is cytotoxicity.
Test chemicals were administered as a titrated series of 7 concentrations from 125 nM up to 100 uM [final] for 90 minutes prior to single endpoint detection. Three biological replicates of technical singles were run for every chemical concentration tested. Dimethylsulfoxide [DMSO] was used as the vehicle control. Dichlone [DCNQ] was used as the positive control and was administered as a titrated series of 8 concentrations from 10 nM up to 100 uM [final].

| Compound | AC50 | outcome |
| --- | --- | --- |
| CCC(C)c1cc([N+](=O)[O-])cc([N+](=O)[O-])c1O (centres undefined) | 2.91 µM (active) |  |
| CC(c1ccc(O)cc1)(c1ccc(O)cc1)c1ccc(O)cc1 |  | inactive |
| CCSC(=O)N(CC)C1CCCCC1 |  | inactive |
| O=C(O)C(F)(F)C(F)(F)C(F)(F)C(F)(F)C(F)(F)C(F)(F)C(F)(F)C(F)(F)C(F)(F)F |  | inactive |
| Oc1c(Cl)c(Cl)c(Cl)c(Cl)c1Cl | 6.35 µM (active) |  |
| CC(C)(c1ccccc1)c1ccc(O)cc1 |  | inactive |
| C[C@]12CCC(=O)C=C1CC[C@@H]1[C@@H]2CC[C@]2(C)C(=O)CC[C@@H]12 |  | inactive |
| O=C(O)C(F)(F)C(F)(F)C(F)(F)C(F)(F)C(F)(F)C(F)(F)C(F)(F)C(F)(F)F |  | inactive |
| NS(=O)(=O)C(F)(F)C(F)(F)C(F)(F)C(F)(F)C(F)(F)C(F)(F)C(F)(F)C(F)(F)F |  | inactive |
| N#Cc1ccc(N(CC(N)=O)CC(F)(F)F)cc1C(F)(F)F |  | inactive |
| CC(C)(O)C(=O)Nc1ccc([N+](=O)[O-])c(C(F)(F)F)c1 |  | inactive |
| COc1ccc(O)c(C(C)(C)C)c1 |  | inactive |
| CO/C=C(/C(=O)OC)c1ccccc1COc1cccc(C(F)(F)F)n1 |  | inactive |
| CCCCCCCCCC[N+](C)(C)CCCCCCCCCC | 28 µM (active) |  |
